This note sets out measurements from ChEMBL document CHEMBL4513146, “CO-ADD screening of Karazin Kharkiv National University (Ukraine) compounds”.

Results with a measured potency or affinity are listed apart.

The first test relates to Staphylococcus aureus. The conditions noted are these: Concentration 32 ug.mL-1;; ASSAY_TEST Inhibition of Bacterial Growth; detection method Absorption (OD600); MEDIA CAMHB; plate type 384well; NBS; CORNING #3640; time 18 hr.
Consider `COc1ccc(N(Cc2cccc(C)c2)S(=O)(=O)c2ccc3nncn3c2)cc1`, for which the Inhibition (as a rule, the drop in the measured response relative to a control, in per cent) is -29.14%.

`COc1ccccc1CNC(=O)Cn1nc2c(N3CCSCC3)nccn2c1=O`: the Inhibition worked out at 5.62%.

Turning to `Cc1ccc(C)c(NC(=O)Cn2nc3c(N4CCCC(C)C4)nccn3c2=O)c1` (stereo not drawn), the Inhibition is given as -2.35%.

`COc1ccc(NC(=O)Cn2nc3cc(C)nc(Nc4cc(C)cc(C)c4)n3c2=O)cc1`: the Inhibition came to 9.51%.

Turning to `CC(C)c1nnc2c(SCC(=O)N3CCN(c4ccc(F)cc4)CC3)nc3ccccc3n12`, the Inhibition came out at 10.21%.

`CCCn1c(=O)c2sccc2n2c(=O)n(CC(=O)c3cc(C)ccc3C)nc12`: the Inhibition came out at 7.83%.

With `O=c1c2sccc2n2c(SCc3cccc(C(F)(F)F)c3)nnc2n1Cc1cccs1`, the Inhibition was found to be 3.6%.

Turning to `O=S(=O)(c1cccn2cnnc12)N(Cc1cccc(Cl)c1)c1cc(F)cc(F)c1`, the Inhibition is 17.81%.

For the compound `Cc1ccc(N(CC(=O)OC(C)(C)C)S(=O)(=O)c2cccn3cnnc23)cc1`, the Inhibition is given as 15.19%.

Take `Cc1cc(C)cc(N(Cc2ccc(F)cc2)S(=O)(=O)c2cccn3c(C)nnc23)c1`: the Inhibition is on record as -7.01%.

On to `COc1ccc(OC)c(NC(=O)Cn2nc3c4cc(-c5ccc(Cl)cc5)nn4ccn3c2=O)c1`, for which the Inhibition is -2.94%.

With `COc1ccc(C(=O)CSc2nnc3c(=O)n(-c4ccc(F)c(F)c4)ccn23)cc1`, the Inhibition is on record as 14.04%.

As for `CCOc1ccc(NC(=O)CSc2nnc3c(=O)n(-c4ccc(OCC)cc4)ccn23)cc1`, the Inhibition turned out to be 16.17%.

With `Cc1ccc(Oc2nccn3c(=O)n(CC(=O)Nc4ccc(Br)cc4F)nc23)cc1`, the Inhibition is given as 5.87%.

For `COc1ccc(OC)c(NC(=O)Cn2nc3c4c5c(sc4ncn3c2=O)CCCC5)c1`, the Inhibition came to 3.15%.

For the compound `Cc1ccc(-c2ccc3nnc(CCC(=O)N4CCN(C(=O)c5ccco5)CC4)n3n2)cc1C`, the Inhibition came to 7.73%.

Consider `O=S(=O)(c1ccc2nncn2c1)N(Cc1ccccc1F)c1ccc2c(c1)OCO2`, for which the Inhibition came to 12.13%.

Take `O=C(Cn1nc2c3cc(-c4ccc(Cl)cc4)nn3ccn2c1=O)NC1CCCC1`: the Inhibition is on record as -0.6%.

Take `O=C(Cn1nc2ccc(SCc3ccc(Cl)cc3)nn2c1=O)Nc1ccccc1C(F)(F)F`: the Inhibition is given as 4.98%.

Consider `COc1ccc(NC(=O)Cn2nc3c4cc(-c5ccc(C)c(C)c5)nn4ccn3c2=O)cc1Cl`, for which the Inhibition was -7.37%.

On to `CCOC(=O)c1cccc(NC(=O)Cn2nc3c4cc(-c5ccc(C)c(C)c5)nn4ccn3c2=O)c1`, for which the Inhibition is reported as -12.42%.

As for `COc1ccc(CN(c2ccc(F)c(F)c2)S(=O)(=O)c2ccc3nncn3c2)cc1`, the Inhibition is -0.97%.

In the case of `CCc1nnc2c(S(=O)(=O)N(Cc3ccc(F)cc3)c3ccc(Cl)cc3)cccn12`, the Inhibition is 8.89%.

As for `O=c1c2sccc2n2c(SCc3cccc(C(F)(F)F)c3)nnc2n1Cc1ccc(F)cc1`, the Inhibition came out at 9.81%.

Consider `Cc1ccc(-c2ccc3nn(CC(=O)Nc4cccc(Cl)c4)c(=O)n3n2)cc1C`, for which the Inhibition is listed as -4.46%.

On to `CCCCn1c(=O)c2sccc2n2c(CCC(=O)NC(C)C34CC5CC(CC(C5)C3)C4)nnc12` (stereo not drawn), for which the Inhibition is recorded as 9.01%.

In the case of `O=C(CSc1nnc2c(=O)n(-c3ccccc3)ccn12)c1c[nH]c2ccccc12`, the Inhibition worked out at 16.15%.

For `Cc1ccc(NC(=O)Cn2nc3c(SCc4ccc(Cl)cc4)nccn3c2=O)c(C)c1`, the Inhibition is listed as 10.91%.

Turning to `COc1ccc(-c2cc3c4nn(CC(=O)Nc5cc(OC)ccc5OC)c(=O)n4ccn3n2)cc1`, the Inhibition is 5.8%.

Regarding `COc1ccc(CNC(=O)Cn2nc3c(N4CCOCC4)nccn3c2=O)cc1`, the Inhibition stood at 22.13%.

Turning to `CCOc1ccc(-n2ccn3c(SCC#N)nnc3c2=O)cc1`, the Inhibition amounted to 8.92%.

On to `Cc1ccc(NC(=O)Cn2c(=O)c3nnc(C)n3c3ccccc32)cc1C`, for which the Inhibition stood at 17.12%.

For the compound `COc1cccc(NC(=O)Cn2nc3ccc(SCc4ccc(Cl)cc4)nn3c2=O)c1`, the Inhibition is recorded as -4.03%.

In the case of `Cc1ccc(Sc2nccn3c(=O)n(CC(=O)Nc4ccccc4C)nc23)c(C)c1`, the Inhibition is on record as -3.06%.

Regarding `COc1ccc(Cl)cc1NC(=O)CSc1nnc2c(=O)n(-c3ccccc3)ccn12`, the Inhibition is given as 7.26%.

Take `Cc1ccccc1Oc1nc2ccccc2n2c(=O)n(CC(=O)Nc3cccc(C(F)(F)F)c3)nc12`: the Inhibition worked out at 7.78%.

Consider `COc1cccc(-n2ccn3c(SCC(=O)Nc4ccc(OC)c(OC)c4)nnc3c2=O)c1`, for which the Inhibition was 14.09%.

As for `Cc1nnc2c(S(=O)(=O)N(Cc3ccc(F)cc3)c3ccc(F)c(F)c3)cccn12`, the Inhibition is 15.7%.

In the case of `Cc1cc2nn(CC(=O)Nc3cc(F)ccc3C)c(=O)n2c(Nc2ccc(F)cc2)n1`, the Inhibition turned out to be 4.25%.

The next test has as its system Escherichia coli. To be noted: Concentration 32 ug.mL-1;; ASSAY_TEST Inhibition of Bacterial Growth; detection method Absorption (OD600); MEDIA CAMHB; plate type 384well; NBS; CORNING #3640; time 18 hr.
As for `COc1ccc(N(Cc2cccc(C)c2)S(=O)(=O)c2ccc3nncn3c2)cc1`, the Inhibition is on record as -12.64%.

For `COc1ccccc1CNC(=O)Cn1nc2c(N3CCSCC3)nccn2c1=O`, the Inhibition is listed as -5.9%.

Take `Cc1ccc(C)c(NC(=O)Cn2nc3c(N4CCCC(C)C4)nccn3c2=O)c1` (stereo not drawn): the Inhibition is reported as -6.19%.

Regarding `COc1ccc(NC(=O)Cn2nc3cc(C)nc(Nc4cc(C)cc(C)c4)n3c2=O)cc1`, the Inhibition is -1.23%.

For `CC(C)c1nnc2c(SCC(=O)N3CCN(c4ccc(F)cc4)CC3)nc3ccccc3n12`, the Inhibition is -1.94%.

As to `CCCn1c(=O)c2sccc2n2c(=O)n(CC(=O)c3cc(C)ccc3C)nc12`, the Inhibition was 0.58%.

Take `O=c1c2sccc2n2c(SCc3cccc(C(F)(F)F)c3)nnc2n1Cc1cccs1`: the Inhibition was -11.21%.

Turning to `O=S(=O)(c1cccn2cnnc12)N(Cc1cccc(Cl)c1)c1cc(F)cc(F)c1`, the Inhibition is -3.49%.

`Cc1ccc(N(CC(=O)OC(C)(C)C)S(=O)(=O)c2cccn3cnnc23)cc1`: the Inhibition is -3.99%.

In the case of `Cc1cc(C)cc(N(Cc2ccc(F)cc2)S(=O)(=O)c2cccn3c(C)nnc23)c1`, the Inhibition is on record as -9.2%.

Turning to `COc1ccc(OC)c(NC(=O)Cn2nc3c4cc(-c5ccc(Cl)cc5)nn4ccn3c2=O)c1`, the Inhibition is -2.51%.

As to `COc1ccc(C(=O)CSc2nnc3c(=O)n(-c4ccc(F)c(F)c4)ccn23)cc1`, the Inhibition is on record as -0.82%.

Take `CCOc1ccc(NC(=O)CSc2nnc3c(=O)n(-c4ccc(OCC)cc4)ccn23)cc1`: the Inhibition is -1.04%.

`Cc1ccc(Oc2nccn3c(=O)n(CC(=O)Nc4ccc(Br)cc4F)nc23)cc1`: the Inhibition is given as -0.38%.

In the case of `COc1ccc(OC)c(NC(=O)Cn2nc3c4c5c(sc4ncn3c2=O)CCCC5)c1`, the Inhibition is -1.54%.

Regarding `Cc1ccc(-c2ccc3nnc(CCC(=O)N4CCN(C(=O)c5ccco5)CC4)n3n2)cc1C`, the Inhibition is -0.43%.

`O=S(=O)(c1ccc2nncn2c1)N(Cc1ccccc1F)c1ccc2c(c1)OCO2`: the Inhibition is -4.11%.

For the compound `O=C(Cn1nc2c3cc(-c4ccc(Cl)cc4)nn3ccn2c1=O)NC1CCCC1`, the Inhibition is given as -3.32%.

As to `O=C(Cn1nc2ccc(SCc3ccc(Cl)cc3)nn2c1=O)Nc1ccccc1C(F)(F)F`, the Inhibition is -5.74%.

As for `COc1ccc(NC(=O)Cn2nc3c4cc(-c5ccc(C)c(C)c5)nn4ccn3c2=O)cc1Cl`, the Inhibition is 0.15%.

For the compound `CCOC(=O)c1cccc(NC(=O)Cn2nc3c4cc(-c5ccc(C)c(C)c5)nn4ccn3c2=O)c1`, the Inhibition was -16.13%.

For the compound `COc1ccc(CN(c2ccc(F)c(F)c2)S(=O)(=O)c2ccc3nncn3c2)cc1`, the Inhibition was -4.01%.

For the compound `CCc1nnc2c(S(=O)(=O)N(Cc3ccc(F)cc3)c3ccc(Cl)cc3)cccn12`, the Inhibition is listed as -2.23%.

Take `O=c1c2sccc2n2c(SCc3cccc(C(F)(F)F)c3)nnc2n1Cc1ccc(F)cc1`: the Inhibition is listed as -1.38%.

Take `Cc1ccc(-c2ccc3nn(CC(=O)Nc4cccc(Cl)c4)c(=O)n3n2)cc1C`: the Inhibition is -9.75%.

`CCCCn1c(=O)c2sccc2n2c(CCC(=O)NC(C)C34CC5CC(CC(C5)C3)C4)nnc12` (stereo not drawn): the Inhibition came to 0.33%.

Consider `O=C(CSc1nnc2c(=O)n(-c3ccccc3)ccn12)c1c[nH]c2ccccc12`, for which the Inhibition is given as -0.51%.

For `Cc1ccc(NC(=O)Cn2nc3c(SCc4ccc(Cl)cc4)nccn3c2=O)c(C)c1`, the Inhibition was -3.69%.

Consider `COc1ccc(-c2cc3c4nn(CC(=O)Nc5cc(OC)ccc5OC)c(=O)n4ccn3n2)cc1`, for which the Inhibition was 4.02%.

As for `COc1ccc(CNC(=O)Cn2nc3c(N4CCOCC4)nccn3c2=O)cc1`, the Inhibition is recorded as 3.1%.

Consider `CCOc1ccc(-n2ccn3c(SCC#N)nnc3c2=O)cc1`, for which the Inhibition is recorded as 2.37%.

As to `Cc1ccc(NC(=O)Cn2c(=O)c3nnc(C)n3c3ccccc32)cc1C`, the Inhibition is on record as 0.02%.

As for `COc1cccc(NC(=O)Cn2nc3ccc(SCc4ccc(Cl)cc4)nn3c2=O)c1`, the Inhibition is 0.27%.

With `Cc1ccc(Sc2nccn3c(=O)n(CC(=O)Nc4ccccc4C)nc23)c(C)c1`, the Inhibition was -8.99%.

Take `COc1ccc(Cl)cc1NC(=O)CSc1nnc2c(=O)n(-c3ccccc3)ccn12`: the Inhibition is on record as -0.85%.

As to `Cc1ccccc1Oc1nc2ccccc2n2c(=O)n(CC(=O)Nc3cccc(C(F)(F)F)c3)nc12`, the Inhibition amounted to 2.27%.

Consider `COc1cccc(-n2ccn3c(SCC(=O)Nc4ccc(OC)c(OC)c4)nnc3c2=O)c1`, for which the Inhibition is given as -2.6%.

For `Cc1nnc2c(S(=O)(=O)N(Cc3ccc(F)cc3)c3ccc(F)c(F)c3)cccn12`, the Inhibition is 3.7%.

As to `Cc1cc2nn(CC(=O)Nc3cc(F)ccc3C)c(=O)n2c(Nc2ccc(F)cc2)n1`, the Inhibition is -5.18%.
